Bioassay records as filed in PubChem BioAssay.
SARS PLpro yeast – qHTS of Yeast-based Assay for SARS-CoV PLP. S. cerevisiae expressing SARS-CoV PLpro, growth rescue. Potency, µM (titrated, usually from 32.9 µM), usual class: activators. 0.19% of 330,000 active. AID 485353, 2010; calls by dose curve; also: nearly all actives have a fitted effect of over 55% in size
Pf growth 48h – Primary qHTS for delayed death inhibitors of the malarial parasite plastid, 48 hour incubation; P. falciparum luciferase growth in erythrocytes, 48 h; Potency, µM (titrated, usually from 28.7 µM), usual class: inhibitors; 5.9% of 310,000 active; AID 504832, 2011
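Luciferase-expressing parasites in RBCs, 2% Hct / 0.1% parasitemia final; RPMI 1640 + 0.5% Albumax; 37 C, 5% CO2, one generation; luminescence read-out, lower signal = inhibition.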
Pf growth 96h – Primary qHTS for delayed death inhibitors of the malarial parasite plastid, 96 hour incubation. 6.9% of 320,000 active. Potency, µM (highest dose often 28.7 µM), actives largely listed as inhibitors. P. falciparum luciferase reporter growth, 96 h
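P. falciparum expressing integrated firefly luciferase, in erythrocytes at 2% hematocrit, 0.05% parasitemia, incubated with compounds 96 h at 37 C, 5% CO2. Growth inhibition read as loss of luminescence; two-generation exposure targets delayed-death apicoplast inhibitors.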
NS1 function inh – qHTS Assay for Inhibitors of Influenza NS1 Protein Function; 0.4% of 270,000 active; Potency, µM (titrated, usually from 46.1 µM); calls by dose curve; also: actives are rising curves; nearly all actives have a fitted effect of over 50% in size
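Read-out: OD600 growth recovery of NS1-expressing budding yeast. Cells grown overnight at 30C in -URA glucose medium, washed, resuspended and diluted 1:100 in 2% galactose assay medium, pH 6.0. Same strain lacking NS1 served as positive control.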
Hits are given with their value; . = inactive; ? = inconclusive; / = no result given. Rows were chosen to be rich in hits. Some 10% of all compounds tested hit in one or more screens of this group. Unless noted, calls follow the shape of the dose curve; as a rule, active = well fitted inhibition curve with a large enough effect; inconclusive = small, poorly fitted or top-dose-only effect, or another doubt; inactive = no such curve, though single readings can be large or run the other way.

SMILES	SARS PLpro yeast	Pf growth 48h	Pf growth 96h	NS1 function inh
CCCOc1ccc(C(=O)Nc2nc(C)c(Cc3ccc4c(c3)OCO4)s2)cc1	.	10.4µM	?	.
Cc1ccc(S(=O)(=O)n2ccc(-c3cccc(OCc4c(F)cccc4Cl)c3)n2)cc1	?	3.7µM	0.74µM	.
Cc1ccc(C2=NN(CCC#N)C(=O)CO2)cc1	.	.	.	.
COc1ccc2[nH]c3c(N4CCC(O)(c5cccc(C(F)(F)F)c5)CC4)ncnc3c2c1	.	14.7µM	2.33µM	.
Cc1nn(CC(=O)NCCCN2CCCC2)c(=O)c2nn(-c3ccccc3)c(C)c12	.	.	?	.
Fc1ccc(-n2c(-c3ccc4ccccc4n3)n[nH]c2=S)cc1Cl	.	.	.	/
COc1ccccc1NS(=O)(=O)c1cccc(C(=O)N/N=C/c2cn(-c3ccccc3)nc2-c2ccccc2)c1	.	2.1µM	2.9µM	?
O=C(O)CSCC(=O)N1CCN(c2ccnc3cc(Cl)ccc23)CC1	.	?	?	.
O=[N+]([O-])c1ccc2[nH]c(O)c(N=NC(=S)NCC3CCCO3)c2c1 (configuration not stated)	.	.	.	.
N/C(Cc1cccc2ccccc12)=N\OC(=O)c1ccc(Br)o1	.	?	.	/
Cc1nn(-c2ccccc2)c(Cl)c1C1C(C#N)=C(N)Oc2c1c(C)nn2-c1ccccc1 (configuration not stated)	.	10µM	10µM	.
CCOc1ccc(C(=O)NCC2(c3ccccc3)CCOCC2)cc1	.	.	.	.
Cc1cc(C)cc(-n2c(=O)c3ccccc3n(CC(=O)NCC3CCCO3)c2=O)c1 (configuration not stated)	.	.	.	.
O=C(COC(=O)c1ccccc1O)NCCc1c[nH]c2ccccc12	.	/	/	/
COc1ccc(-c2[nH]ncc2-c2csc(C)n2)c(O)c1	.	.	?	.
Cc1c(C2Nc3ccccc3NC3=C2C(=O)CC(C)(C)C3)cnn1C (configuration not stated)	.	?	5.9µM	.
COc1ccc(C(=O)N(C)Cc2ccccc2F)cc1S(=O)(=O)N1CCCC1	.	?	?	/
O=C(Nc1ccc(Nc2ccncc2)cc1)c1ccc(Nc2ccnc3ccc([N+](=O)[O-])cc23)cc1	.	0.093µM	0.093µM	.
Cc1ccc(-c2nnn(CC(=O)N(c3ccccc3F)C(C(=O)NCC3CCCO3)c3c[nH]c4ccccc34)n2)cc1 (configuration not stated)	.	12µM	12µM	.
CCCc1cc(=O)[nH]c(SCC(=O)NC(=O)NC2CCCC2)n1	.	.	.	/
C#CCOCCOCCOCCNc1nc(N2CCN(C(=O)CCCCCCCCCCNC(=O)Cn3cc(CCCCCN)nn3)CC2)nc(N2CCN(C(=O)CCCCCCCCCCNC(=O)Cn3cc(CCCCCN)nn3)CC2)n1	?	1.7µM	6.6µM	/
COc1ccc(NC(=O)CSc2nnc(-c3cccc(O)c3)o2)cc1	.	.	.	.
O=C(COC(=O)c1cc(Br)ccc1O)NNC(=O)c1cccs1	.	.	.	/
Cc1ccc(-c2cc(C(=O)N3CCN(c4ccccc4O)CC3)c3ccccc3n2)o1	.	?	13µM	.
COc1cccc(C(=O)Nc2ccc(-c3nnc(-c4ccco4)o3)cc2)c1	.	4.7µM	?	.
SMILES	SARS PLpro yeast	Pf growth 48h	Pf growth 96h	NS1 function inh
COc1cc2c(cc1OC)CN(CC(=O)Nc1cccc(C(F)(F)F)c1)CC2	.	.	.	.
COc1ccc(COC(=O)c2ccc(C)c(S(=O)(=O)N3CCOCC3)c2)cc1F	.	?	10µM	/
Nc1c(S(=O)(=O)O)cc(Nc2ccc(Nc3nc(Cl)nc(Nc4ccc(S(=O)(=O)O)cc4)n3)c(S(=O)(=O)O)c2)c2c1C(=O)c1ccccc1C2=O	/	/	/	.
CN(C)c1cc2c(c(N(C)C)c1)C(=O)c1ccccc1C2=O	.	?	4.1µM	.
CC1(c2ccc3c(c2)OCCCO3)NC(=O)N(CC(=O)NCCc2ccccc2)C1=O (configuration not stated)	.	?	?	/
CCSc1nc2sc3c(c2c(=O)n1-c1ccccc1)CCN(C(C)C)C3	.	1.5µM	0.83µM	.
CC(C)CNC(=O)c1ccccc1NC(=O)c1ccc(CN2CCOCC2)cc1	.	8.3µM	.	.
Nc1c(C(=O)Nc2ccc3c(c2)OCCO3)nnn1Cc1ccc(Cl)cc1	.	.	.	/
CC(=O)Nc1ccc(C2=NNC(=Nc3cccc(S(=O)(=O)N(C)C)c3)SC2)cc1	.	?	?	.
COC(=O)c1ccc(C23CC4(C2)[C@H](CN(Cc2ccc(C(F)(F)F)cc2)[C@@H]4c2ccccc2)C3c2ccc(C(F)(F)F)cc2)cc1 (some centres not stated)	.	?	10µM	.
O=C(NCC1CCCO1)c1cc([N+](=O)[O-])ccc1Cl (configuration not stated)	.	.	.	/
Cn1c(=O)n(C)c2cc(NS(=O)(=O)c3ccc(Br)s3)ccc21	.	.	9.3µM	.
Cc1ccc(CNC(=O)CCC(=O)n2ncc3cc(C)ccc32)cc1	.	?	.	.
